Each structure is given as a SMILES string. Records with an inconclusive call do not appear. The source made the active and inactive calls. Calls follow the shape of the dose curve; as a rule, active = well fitted inhibition curve with a large enough effect; inconclusive = small, poorly fitted or top-dose-only effect; inactive = flat fitted curve, though single readings scatter.

Assay [1] deals with Luciferin 4-monooxygenase (Photinus pyralis) (UniProt P08659). The experiment in a line: Biochemical firefly luciferase enzyme assay for NPC (AID 624030).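 Also: purified P. pyralis luciferase at 10 nM with luciferin and ATP substrate; nearly all actives have a fitted effect of over 70% in size.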 The method in brief: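 Direct inhibition of firefly luciferase enzyme (10 nM final, 50 mM Tris Acetate) assessed by luminescence within 5 minutes. Percent activity scaled between DMSO and PTC124 positive control, with concentration-effect curves classified by fit quality and response.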
Luciferin 4-monooxygenase (Photinus pyralis), sequence (P08659 whole entry, looked up): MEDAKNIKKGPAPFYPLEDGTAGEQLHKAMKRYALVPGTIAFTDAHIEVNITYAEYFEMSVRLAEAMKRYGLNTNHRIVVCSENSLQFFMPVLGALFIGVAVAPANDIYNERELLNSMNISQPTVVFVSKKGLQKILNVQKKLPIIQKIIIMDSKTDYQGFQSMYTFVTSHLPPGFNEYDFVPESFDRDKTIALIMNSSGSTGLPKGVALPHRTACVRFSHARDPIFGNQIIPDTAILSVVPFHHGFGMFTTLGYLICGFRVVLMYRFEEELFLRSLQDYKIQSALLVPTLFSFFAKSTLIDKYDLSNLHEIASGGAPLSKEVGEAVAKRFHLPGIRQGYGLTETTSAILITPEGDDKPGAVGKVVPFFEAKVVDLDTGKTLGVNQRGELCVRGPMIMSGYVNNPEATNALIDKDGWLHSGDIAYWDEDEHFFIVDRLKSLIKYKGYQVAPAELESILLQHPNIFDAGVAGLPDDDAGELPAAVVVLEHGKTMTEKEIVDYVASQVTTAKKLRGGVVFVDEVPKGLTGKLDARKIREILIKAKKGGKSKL

Another assay deals with CP266. The experiment in a line: qHTS profiling for inhibitors of Plasmodium falciparum proliferation (AID 504749). Also: nearly all actives have a fitted effect of over 60% in size. Also: potency is read from the fitted curve at half-maximal effect. The conditions noted are these: P. falciparum in erythrocytes, SYBR Green DNA, 72 h; series mostly up to 28.7 µM. Put shortly:
(§1)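 Three-day growth assay of blood-stage parasites in erythrocytes (0.3% parasitemia, 2.5% hematocrit) at 37 C, 5% CO2, quantified by SYBR Green DNA staining after overnight detergent lysis.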
(qHTS replaces the single test concentration by a dilution series.)

The test system of a further assay is CP268. Described as above. The conditions noted are these: P. falciparum in erythrocytes, SYBR Green DNA, 72 h; series mostly up to 28.7 µM. The method in brief:
as §1

The subject of the next assay is CP269. Described as above. The conditions noted are these: P. falciparum in erythrocytes, SYBR Green DNA, 72 h; series mostly up to 28.7 µM. The method in brief:
as §1

The next assay concerns CP297. The assay is described as above. The conditions noted are these: P. falciparum in erythrocytes, SYBR Green DNA, 72 h; series mostly up to 28.7 µM. Put shortly: as §1
In a further assay the test system is CP305. Described as above. Conditions: P. falciparum in erythrocytes, SYBR Green DNA, 72 h; series mostly up to 28.7 µM. The method in brief: as §1
The subject of a further assay is CP325. The description is as above. Conditions: P. falciparum in erythrocytes, SYBR Green DNA, 72 h; series mostly up to 28.7 µM. Put shortly:
as §1

In another assay the test system is CP329. Described as above. Conditions: P. falciparum in erythrocytes, SYBR Green DNA, 72 h; series mostly up to 28.7 µM. Put shortly:
as §1

The test system of a further assay is CP335. The assay is described as above. Conditions: P. falciparum in erythrocytes, SYBR Green DNA, 72 h; series mostly up to 28.7 µM. The method in brief: as §1
Another assay concerns DIV14. The description is as above. Conditions: P. falciparum in erythrocytes, SYBR Green DNA, 72 h; series mostly up to 28.7 µM. Put shortly:
as §1

A further assay relates to ECU. Described as above. The conditions noted are these: P. falciparum in erythrocytes, SYBR Green DNA, 72 h; series mostly up to 28.7 µM. Put shortly: as §1
The subject of a further assay is GB4. The description is as above. The conditions noted are these: P. falciparum in erythrocytes, SYBR Green DNA, 72 h; series mostly up to 28.7 µM. The method in brief:
as §1

A further assay deals with JCK. The assay is described as above. Conditions: P. falciparum in erythrocytes, SYBR Green DNA, 72 h; series mostly up to 28.7 µM. The method in brief:
as §1

The next assay has as its system P93_24. The assay is described as above. Conditions: P. falciparum in erythrocytes, SYBR Green DNA, 72 h; series mostly up to 28.7 µM. The method in brief: as §1
The next assay has as its system PAD. The assay is described as above. Conditions: P. falciparum in erythrocytes, SYBR Green DNA, 72 h; series mostly up to 28.7 µM. Put shortly: as §1
For the next assay, the system named is PC15. The description is as above. The conditions noted are these: P. falciparum in erythrocytes, SYBR Green DNA, 72 h; series mostly up to 28.7 µM. The method in brief: as §1
The test system of a further assay is PC26. The assay is described as above. Conditions: P. falciparum in erythrocytes, SYBR Green DNA, 72 h; series mostly up to 28.7 µM. The method in brief: as §1
A further assay relates to PC49. Described as above. The conditions noted are these: P. falciparum in erythrocytes, SYBR Green DNA, 72 h; series mostly up to 28.7 µM. Put shortly: as §1
The test system of another assay is TAB109. The description is as above. Conditions: P. falciparum in erythrocytes, SYBR Green DNA, 72 h; series mostly up to 28.7 µM. The method in brief:
as §1

The test system of another assay is TAB113. The assay is described as above. Conditions: P. falciparum in erythrocytes, SYBR Green DNA, 72 h; series mostly up to 28.7 µM. Put shortly: as §1

As to `CCC(C(=O)O)C1OC(C(C)C(O)C(C)C(=O)C(CC)C2OC3(C=CC(O)C4(CCC(C)(C5CCC(O)(CC)C(C)O5)O4)O3)C(C)CC2C)C(C)CC1C` (centres undefined), the Potency entry in assay [1] is “inactive”. The Potency in the assay with CP266 was 151 nM (active); in the assay with CP268, 75.7 nM (active); in the assay on CP269, 95.3 nM (active); in the assay on CP297, 135 nM (active); in the assay on CP305, 53.6 nM (active); in the assay on CP325, 84.9 nM (active). The Potency with CP329 was 95.3 nM (active); with CP335, 42.6 nM (active); in the assay on DIV14, 95.3 nM (active); in the assay on ECU, 178 nM (active); in the assay with GB4, 53.6 nM (active); in the assay on JCK it was 199 nM (active). Moreover, the Potency with P93_24 is 178 nM (active); with PAD, 224 nM (active); with PC15, 158 nM (active); in the assay on PC26 it was 75.7 nM (active); in the assay with PC49 it was 251 nM (active); in the assay with TAB109, 112 nM (active). The Potency in the assay with TAB113 is 79.4 nM (active).

On to `O=C1C(I)=CC(=C(c2cc(I)c(O)c(I)c2)c2ccccc2C(=O)O)C=C1I`, for which the Potency entry with CP266, in the assay with CP268, with CP269, with CP297, in the assay on CP305 and with CP325 was “inactive” throughout. The Potency entry in the assay on CP329, in the assay with CP335, with DIV14, in the assay with ECU, in the assay on GB4 and in the assay with JCK was “inactive” throughout. For the same compound, the Potency result in the assay on P93_24, in the assay on PAD, in the assay on PC15, in the assay with PC26, in the assay on PC49 and in the assay on TAB109 was “inactive” each time. In addition, the Potency result in the assay on TAB113 is “inactive”.

In the case of `CC(=O)NC1[C@H]([C@H](O)[C@H](O)CO)OC(C(=O)O)=C[C@H]1N=C(N)N` (some centres undefined), the Potency result (in [1]; in the assay with CP266; with CP268; in the assay with CP269; in the assay with CP297; with CP305) was “inactive” throughout. The Potency entry with CP325, with CP329, in the assay on CP335, in the assay on DIV14, in the assay on ECU and with GB4 was “inactive” throughout. Also, the Potency result in the assay on JCK, in the assay with P93_24, in the assay with PAD, in the assay on PC15, with PC26 and with PC49 was “inactive” in each case. The Potency entry in the assay on TAB109 and in the assay with TAB113 was “inactive” throughout.

As to `OCCN1CC(O)C(O)C(O)C1CO` (centres undefined), the Potency entry (in assay [1]; with CP266; with CP268; in the assay with CP269; with CP297; with CP305) was “inactive” each time. The Potency entry in the assay with CP325, with CP329, with CP335, in the assay with DIV14, with ECU and with GB4 was “inactive” throughout. For the same compound, the Potency result in the assay on JCK, in the assay on P93_24, in the assay on PAD, in the assay on PC15, in the assay with PC26 and in the assay on PC49 was “inactive” in each case. Moreover, the Potency result in the assay with TAB109 and in the assay with TAB113 was “inactive” throughout.

With `OC[C@@H]1O[C@](CO)(O[C@H]2O[C@H](CO)[C@@H](O)[C@H](O)[C@H]2O)[C@H](O)[C@H]1O`, the Potency entry (in assay [1]; in the assay with CP266; with CP268; in the assay with CP269; with CP297; with CP305) was “inactive” each time. In addition, the Potency entry in the assay with CP325, with CP329, with CP335, in the assay on DIV14, with ECU and in the assay with GB4 was “inactive” in each case. Besides, the Potency result in the assay with JCK, with P93_24, with PAD, with PC15, in the assay with PC26 and in the assay with PC49 was “inactive” throughout. Also, the Potency result with TAB109 and with TAB113 was “inactive” throughout.

As to `CC(=O)NC1[C@H](O)C[C@@](O)(C(=O)O)O[C@H]1[C@H](O)[C@H](O)CO` (some centres undefined), the Potency result (in assay [1]; in the assay on CP266; in the assay on CP268; in the assay on CP269; in the assay with CP297; in the assay with CP305) was “inactive” throughout. For the same compound, the Potency entry in the assay on CP325, in the assay with CP329, with CP335, in the assay with DIV14, in the assay on ECU and in the assay on GB4 was “inactive” each time. Further, the Potency entry in the assay with JCK, with P93_24, with PAD, with PC15, in the assay on PC26 and with PC49 was “inactive” throughout. Besides, the Potency result in the assay with TAB109 and in the assay on TAB113 was “inactive” throughout.

Regarding `O=[N+]([O-])O[C@H]1CO[C@H]2[C@@H]1OC[C@H]2O`, the Potency entry (in [1]; in the assay with CP266; with CP268; with CP269; in the assay with CP297; in the assay on CP305) was “inactive” in each case. Besides, the Potency result in the assay with CP325, with CP329, in the assay with CP335, in the assay on DIV14, in the assay on ECU and in the assay on GB4 was “inactive” each time. Also, the Potency result in the assay with JCK, in the assay with P93_24, with PAD, with PC15, in the assay with PC26 and in the assay with PC49 was “inactive” throughout. For the same compound, the Potency result in the assay with TAB109 and with TAB113 was “inactive” throughout.

The values are drawn from PubChem BioAssay (NCATS).
